Compound activity deposited in PubChem BioAssay by National Center for Advancing Translational Sciences (NCATS).
The list is not random: actives were taken first. Their share in the collection is about 7.5%.
SMN2 splice enh: qHTS Assay for Enhancers of SMN2 Splice Variant Expression; HEK293 SMN2-luciferase splicing reporter, luminescence, 30-36 h; Potency, µM (doses to about 46.1 µM), inactives show top-dose activity change, positive = activation, actives largely listed as activators; AID 1458, 2008; 210,000 compounds, 2.8% hits; note: % of control where 0% means no effect; nearly all actives have a fitted effect of over 55% in size
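HEK293 cells carry an SMN2 […]–luciferase reporter in which exon 7 inclusion puts luciferase in frame. Cells were plated 10-12 h before compound addition, then incubated 30-36 h at 37C. ONE-Glo luminescence was read; sodium butyrate at 4.5 mM final served as control.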
Rab9 promoter act: qHTS Assay for Rab9 Promoter Activators. Potency, µM (series often up to 9.22 µM), for inactives: top-dose activation, negative = inhibition, usual class: activators. Huh7 Rab9 promoter-luciferase reporter, luminescence, 24 h. 320,000 compounds, 2.8% hits; note: % of control where 0% means no effect; nearly all actives have a fitted effect of over 60% in size
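Luminescence from Amplite-detected luciferase (10 minutes, ambient) reports Rab9 promoter activation. Before that, stable Rab9-luciferase Huh7 cells (1500/well, reduced-serum OP-MEM I plus 10% FBS) were exposed to compound for 24 hours at 37C.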
NPC1 promoter act: qHTS Assay for NPC1 Promoter Activators; Huh7 NPC1 promoter luciferase reporter, 24 h; Potency, µM (top dose mostly 9.22 µM), inactives show at the highest dose activation, actives largely listed as activators; 320,000 compounds, 2.4% hits; note: % of control where 0% means no effect; nearly all actives have a fitted effect of over 60% in size
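Huh7 cells stably carrying NPC1 promoter–luciferase, plated in Opti-MEM with 10% FBS for 2 h, were exposed to compound in DMSO for 24 h at 37 °C; luciferase reagent was added for 10 min and luminescence read.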
ELG1 genotoxic: qHTS screen for small molecules that induce genotoxicity in human embryonic kidney (HEK293T) cells expressing luciferase-tagged ELG1; HEK293T ELG1-luciferase reporter, luminescence, 16 h; 330,000 compounds, 1.3% hits; Potency, µM (top dose mostly 46 µM), for inactives: top-dose activity change, positive = activation, most hits filed as activators; note: % of control where 0% means no effect; nearly all actives have a fitted effect of over 60% in size
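Luminescence read-out: rising ELG1-luciferase signal, reflecting elevated ELG1 protein under genetic stress, flags genotoxic compounds. Cells were treated for 16 hr at 37 °C before ONE-Glo detection.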
FLuc counter: qHTS profiling assay for firefly luciferase inhibitor/activator using purifed enzyme and Km concentrations of substrates (counterscreen for miR-21 project) | 360,000 compounds, 6.9% hits | Luciferin 4-monooxygenase (Photinus pyralis), P08659 | Potency, µM (doses to about 57.5 µM), for inactives: top-dose activity change, negative = inhibition, actives largely listed as inhibitors | purified FLuc, Km substrates, luminescence inhibition;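 note: plate controls were vehicle for no effect and reference inhibitor for full effect; nearly all actives have a fitted effect of over 55% in size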
Target sequence (P08659 whole entry, looked up): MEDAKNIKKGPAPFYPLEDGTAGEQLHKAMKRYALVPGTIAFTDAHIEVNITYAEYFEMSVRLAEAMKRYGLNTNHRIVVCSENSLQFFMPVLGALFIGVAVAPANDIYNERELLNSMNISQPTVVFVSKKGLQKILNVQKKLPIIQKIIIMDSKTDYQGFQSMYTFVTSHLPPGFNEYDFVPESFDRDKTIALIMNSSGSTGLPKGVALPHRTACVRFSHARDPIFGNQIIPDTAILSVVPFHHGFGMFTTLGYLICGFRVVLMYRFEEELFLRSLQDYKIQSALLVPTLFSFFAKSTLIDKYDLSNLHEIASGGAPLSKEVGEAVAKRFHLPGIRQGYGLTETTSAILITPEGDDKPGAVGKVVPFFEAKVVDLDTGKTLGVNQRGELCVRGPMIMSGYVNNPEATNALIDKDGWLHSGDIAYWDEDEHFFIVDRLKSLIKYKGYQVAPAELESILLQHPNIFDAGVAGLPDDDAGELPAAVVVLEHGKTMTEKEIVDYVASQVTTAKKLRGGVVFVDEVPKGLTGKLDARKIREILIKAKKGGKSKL
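Purified P. pyralis luciferase, 10 nM final, with Km-level 10 uM D-luciferin and 10 uM ATP in 50 mM Tris acetate pH 7.5, 10 mM Mg acetate, 0.01% Tween-20, 0.05% BSA; 6-point qHTS titration about 60 µM downward; luminescence read.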
Luc counter: Counterscreen for Luciferase (Kinase-Glo TM) Inhibition | AID 1379, 2008 | Potency, µM (highest dose often 38.3 µM), without a hit: at the highest dose activity change, negative = inhibition, most hits filed as inhibitors | 200,000 compounds, 0.28% hits | Kinase-Glo luciferase, ATP luminescence, 8 min; note: % is set by controls: 0 for no effect and ±100 for the full control effect; nearly all actives have a fitted effect of over 60% in size
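Inhibition of Kinase-Glo luciferase light generation was assessed at 10 uM ATP in pH 7.2 imidazole buffer, with luminescence measured after eight minutes at ambient temperature.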
Starred values were filed as active, the others as inactive; ? = inconclusive; . = no result given; ! = not active in a repeat; [ ] = dose if it differs, or a comment. Calls come from the whole dose curve; as a rule, active = well fitted curve in the direction sought with a large enough effect; inconclusive = small, poorly fitted or top-dose-only effect, or another doubt; inactive = no such curve, though single readings can be large; an effect the other way counts as inactive or inconclusive. Potency is the fitted concentration of half-maximal effect.

SMILES	SMN2 splice enh	Rab9 promoter act	NPC1 promoter act	ELG1 genotoxic	FLuc counter	Luc counter
CCCCCC(=O)c1c(C)[nH]c(C(=O)OCC)c1C	-1%	6%	5%	0%	?	-3%
CCOC(=O)c1cccc(NC(=O)Nc2ccc3c(c2)N(C)C(=O)c2ccccc2S3)c1	.	.	.	.	-5%	.
C=CCn1c(COc2ccc3c(c2)CCCC3)nnc1SCC(=O)Nc1cccc(SC)c1	8%	8%	11%	-8%	13µM*	-4%
Clc1ccc(-c2nnc(SCc3nc4ccccc4[nH]3)o2)c(Cl)c1	-26%	1%	-3%	-2%	0%	-4%
Cc1cccc(C(=O)NCCc2ccccc2)c1	.	1.3µM*	1.4µM*	4.6µM*	11µM*	.
CCc1ccc(C2=CC(c3cccc(C)c3)n3c(nc4ccccc43)N2)cc1 (stereo unspecified)	.	.	.	.	1.2µM*	.
Nc1nonc1-c1noc(COc2ccccc2Cl)n1	11µM*	1.1µM*	1.4µM*	5.2µM*	4.8µM*	9%
Cc1ccc(O)c(NC(=O)c2noc3c2CCCCC3)c1	4µM*!	?	2.8µM*	?	4.8µM*	-16%
COc1ccc(C(=O)N/N=C/c2ccc(N3CCOCC3)s2)cc1OC	.	-7%	-3%	-1%	-13%	.
O=C(Nc1ccc2c(c1)OCCO2)C1CCN(c2ncccn2)CC1	24%	28%	8%	?	15µM*	-4%
O=C(Nc1nc(-c2ccc(-c3ccccc3)cc2)cs1)C1=COCCO1	-21%	-6%	-2%	17%	?	-1%
Cc1cc(C)c2c(N)c(C(=O)Nc3ccc(F)cc3)sc2n1	.	0.5µM*	0.71µM*	?	1.5µM*	.
CCOC(=O)c1c(C)[nH]c(C)c1C(=O)CSc1nnc(-c2ccco2)n1Cc1ccccc1	35µM*	-2%	9%	-30%	-1%	0%
Fc1ccc(/C=N/Nc2ccccn2)cc1	81%	3.5µM*	28%	?	11µM*	-6%
Cc1nc2ccc(S(=O)(=O)N(CC(=O)Nc3ccc(F)cc3F)Cc3ccccc3)cc2s1	.	.	.	.	-13%	.
Cc1cc(C)c2c(N)c(C(=O)N/N=C/c3cccs3)sc2n1	.	1.6µM*	1.8µM*	?	?	.
COc1ccc(OC)c(Nc2ncnc3c2cnn3-c2cccc(Cl)c2)c1	.	.	.	.	0%	.
O=C(NC(=S)Nc1ccc(NC(=O)c2ccccc2)cc1)c1ccc(F)cc1	.	2%	20%	10%	1%	.
CC(=O)c1cc(C(=O)Nc2ccc3ccccc3c2)c(C)o1	.	2%	-2%	3%	4%	.
C/C(=N/N=C(/C)c1cccs1)c1cccs1	.	?	?	?	4.8µM*	.
CCn1ccc2cc(S(=O)(=O)N3CCC(C(=O)NCCOC)CC3)ccc21	.	.	.	.	4%	.
C=CCc1cccc(/C=N/c2nc3ccccc3n2CC)c1O	-11%	1%	0%	1%	2%	2%
O=C(Nc1ccc(Cl)cc1)c1ccc(OCC2CCCO2)cc1 (stereo unspecified)	18%	?	?	?	5.4µM*	1%
CCCC1=Nc2cc(C(=O)NC3CCCCC3)ccc2Sc2ccc(C)cc21	.	.	.	.	-11%	.
CC(C)C(=O)N1c2ncnn2C2(CCCCC2)[C@@H]2CCCC[C@@H]21	.	.	.	.	-10%	.
SMILES	SMN2 splice enh	Rab9 promoter act	NPC1 promoter act	ELG1 genotoxic	FLuc counter	Luc counter
Cc1ccc(NC(=O)Cn2c(=O)n(CC3CCCO3)c(=O)c3ccccc32)cc1 (stereo unspecified)	6%	.	.	.	-6%	.
Cc1ccc(NC(=O)c2c(Cl)n(C)c3ccccc23)cc1	?	23%	?	11%	3.4µM*	-1%
Clc1ccc2[nH]cc(-c3nnnn3-c3ccccc3)c2c1	-8%	-3%	-4%	-2%	24µM*	-6%
O=C(N/N=C/c1ccccc1OCc1ccccc1)c1cccnc1	14%	0%	-1%	-2%	11µM*	-2%
Cc1cccc(NC(=O)Nc2cc(C)cc(C)n2)c1	5µM*	1.3µM*	2.2µM*	?	1.5µM*	-3%
COc1cc(C(=O)NCC(=O)N2CCN(S(=O)(=O)c3ccccc3C(F)(F)F)CC2)cc(OC)c1OC	.	.	.	0%	.	.
COc1ccc(-c2ccc(C(=O)C3CC3)cc2)cc1	.	1.8µM*	2.8µM*	2.9µM*	1.5µM*	.
Cc1cccc(N2CCN(C(=O)c3cnn(-c4ccccc4)c3C3CCN(C(=O)OC(C)(C)C)CC3)CC2)c1C	.	.	.	.	0%	.
CCOc1ccc(C(=O)Nc2ccccc2C(=O)OCc2cc(=O)n3nc(C4CC4)sc3n2)cc1	.	.	.	.	5%	.
N#C/C(=C\c1ccc(N2CCOCC2)o1)c1nc2ccccc2[nH]1	0.56µM*	0.5µM*	0.71µM*	?	0.43µM*	-26%
Brc1c(-c2ccccc2)nc2n1Cc1ccccc1-2	.	4µM*	?	18µM*	0.85µM*	.
Cc1ccc(C(=O)Nc2cccc(-c3nc4ncccc4o3)c2)cc1	.	6%	29%	-19%	13µM*	.
COc1ccc(N2CCN(C(=O)Cc3noc4ccc(C)cc34)CC2)cc1	.	.	.	.	-20%	.
CC(C)CC(=O)Nc1cccc(-c2csc(-c3ccccc3)n2)c1	?	15%	0%	-2%	?	0%
COc1ccc(-c2noc(N3CCCC(C(=O)Nc4ccc(C(C)=O)cc4)C3)n2)cc1 (stereo unspecified)	.	27%	23%	3%	11µM*	.
